Pf growth 96h – P. falciparum growth inhibition at 96 hours. P. falciparum luciferase reporter growth, 96 h. Potency, µM (doses to about 28.7 µM), hits mostly inhibitors. 320,000 tested, 6.9% active. AID 504834
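Delayed-death screen, second-generation endpoint: infected erythrocytes, 2% hematocrit, 0.05% parasitemia final; 96 hours at 37 C, 5% CO2; luciferase detection reagent; luminescence decrease equals reduced growth.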
Cycloheximide cs – affects cycloheximide protein synthesis inhibition readout, counter-screen; 300,000 tested, 12% active; cell reporter, cycloheximide protein synthesis inhibition counterscreen; max response, %; AID 2314; in the data active means max response mostly above about 13%, no sharp cut-off; inactive means mostly below about 14%; further: read at 38.3 µM for the half of the compounds with a filed dose
NS1 inh – blocks influenza NS1 protein function | 270,000 tested, 0.4% active | Potency, µM (titrated, usually from 46.1 µM) | AID 2326; calls by dose curve; further: actives are rising curves; nearly all actives have a fitted effect of over 50% in size
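Recovery from NS1-induced slow growth read by OD600 in budding yeast switched to galactose assay medium (pH 6.0, -URA) at 1:100 dilution. Compound 23 nl per well; the matching strain lacking NS1 serves as control.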
Pf growth 48h – inhibits P. falciparum growth in the first generation, 48 h | P. falciparum luciferase growth in erythrocytes, 48 h | Potency, µM (highest dose often 28.7 µM), actives largely listed as inhibitors | 310,000 tested, 5.9% active
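Luciferase-expressing P. falciparum in infected erythrocytes (2% hematocrit, 0.1% parasitemia final) in RPMI 1640/0.5% Albumax were exposed to compound for 48 hours at 37 C, 5% CO2; growth read as luminescence.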
Shiga inhibitor – blocks Shiga toxin action in Vero cells; Vero cells, Shiga toxin protein synthesis inhibition reporter; inhibition, % at 38.7 µM; 290,000 tested, 9.2% active; in the data active means inhibition mostly above about 28%, no sharp cut-off; inactive means mostly below about 43%
SARS PLpro yeast – SARS-CoV PLP inhibition in yeast | Potency, µM (top dose mostly 32.9 µM), hits mostly activators | 330,000 tested, 0.19% active | S. cerevisiae expressing SARS-CoV PLpro, growth rescue | AID 485353; calls by dose curve; further: nearly all actives have a fitted effect of over 55% in size
Each line names hits and unclear results; the compound was inactive in the other large screens. Most compounds without a hit are left out; they make up all but 21% or so of the library. Unless noted, the call rests on the fitted dose curve; in most records, active means well fitted inhibition curve with a large enough effect; inconclusive means small, poorly fitted or top-dose-only effect, or another doubt; inactive means no such curve, though single readings can be large or run the other way.

Cc1ccc(CCNC(=O)c2nc(CS(=O)(=O)c3ccc(Cl)cc3)no2)cc1	none
Cc1sc(-c2cccnc2)nc1OC(=O)C1CC1	none
CC1CN(CCOc2ccccc2C(C)C)CC(C)O1 (stereo not drawn)	Pf growth 96h inconclusive (no result: Shiga inhibitor)
Cc1ccc(SCCN2CCC(C)CCC2=O)cc1 (stereo not drawn)	Cycloheximide cs 29, Shiga inhibitor 38
CCC(=O)Nc1cccc(NC(=O)c2cccc([N+](=O)[O-])c2)c1	none
CCc1ccccc1NC(=S)N(CCc1ccncc1)C(C)C	none (no result: NS1 inh)
O=C(O)c1ccc(CNCc2cc(Cl)ccc2O)cc1	Pf growth 96h inconclusive (no result: Cycloheximide cs, NS1 inh, Shiga inhibitor)
CC(C)C(NC(=O)c1ccccc1F)C(=O)OCC(=O)c1ccc(F)cc1 (stereo not drawn)	Cycloheximide cs 62, Shiga inhibitor 94
O=C1c2ccccc2C2(c3ccccc3)N1CCN2C(=O)C(Cl)(Cl)Cl (stereo not drawn)	Pf growth 96h 0.828µM (no result: Pf growth 48h)
CCn1ncc(CN2CCC(Oc3cc(C(=O)NC4CC4)ccc3OC)CC2)c1C	Pf growth 96h 1µM
Cc1c(NC(=O)NCCN2C(=O)C3C4C=CC(C4)C3C2=O)c(=O)n(-c2ccccc2)n1C (stereo not drawn)	Pf growth 96h 15µM (no result: Pf growth 48h)
CCOc1ccccc1NC(=O)C(C)CC (stereo not drawn)	none
Cc1ccnc(NC(=O)CCC(=O)N(CC(=O)NC(C)(C)C)Cc2ccc3c(c2)OCO3)c1	none
CC(=O)CCc1ccc(OCC(O)CNCCOc2ccc(C)cc2)cc1 (stereo not drawn)	none
c1ccc2[nH]c(CSc3ncnc4c3oc3ccccc34)nc2c1	Cycloheximide cs 15.9, Shiga inhibitor 61.9
O=C(Nc1nc2ccccc2c(=O)[nH]1)c1ccccc1SCc1ccccc1	Pf growth 96h inconclusive, Pf growth 48h inconclusive (no result: NS1 inh)
Cc1cc(C(=O)NNC(=O)C(C)NS(=O)(=O)c2ccccc2F)c(C)o1 (stereo not drawn)	none (no result: Pf growth 96h, Cycloheximide cs, NS1 inh, Pf growth 48h, Shiga inhibitor)
CCc1ccc(/C=C2\SC(=S)N(CCC(=O)NCCCN3CCOCC3)C2=O)cc1	Pf growth 96h inconclusive, Cycloheximide cs 45, Shiga inhibitor 46
N/C(=N\OC(=O)CCC1CCCC1)c1cccc([N+](=O)[O-])c1	Cycloheximide cs 18.3
N#Cc1ccc(/C=N/NC(=O)c2cccc(S(=O)(=O)N3CCOCC3)c2)cc1	none (no result: NS1 inh)
O=C(CN1CCN(S(=O)(=O)c2ccccc2)CC1)N1CCCCC1	Pf growth 96h inconclusive (no result: Cycloheximide cs, NS1 inh, Shiga inhibitor)
COc1ccc(S(=O)(=O)N2CCOCC2)cc1NC(=O)c1ccc(Cl)cc1	Pf growth 96h 8.28µM (no result: Cycloheximide cs, NS1 inh, Shiga inhibitor, SARS PLpro yeast)
Cc1ccc(-c2csc(Nc3ccccc3)[n+]2CCc2ccccc2)cc1	Pf growth 96h 2.1µM, Cycloheximide cs 23, Pf growth 48h 12µM, Shiga inhibitor 70 (no result: NS1 inh)
CCOC(=O)c1cnc2cc(C)nn2c1C	none (no result: Pf growth 48h)
COc1ccc(/C=N/Nc2ncc(Br)cn2)c(OC)c1	Cycloheximide cs 46, Shiga inhibitor 51
C[C@@H](C(=O)O)c1ccc(C(=O)c2cccs2)cc1	none (no result: Cycloheximide cs, NS1 inh, Shiga inhibitor, SARS PLpro yeast)
CC(=O)Nc1ccc(NC(=O)C2CCN(C(=O)NC3CCCCC3)CC2)cc1	Pf growth 96h 5.2µM
O=C1NC(=O)C(CCc2ccncc2)(CCc2ccccn2)C(=O)N1c1ccc(Br)cc1 (stereo not drawn)	Pf growth 48h inconclusive
CC1=C(C(=O)Nc2ccc(Cl)cc2)C(c2ccncc2)C(C#N)=C(SCC(N)=O)N1 (stereo not drawn)	Pf growth 96h inconclusive (no result: Pf growth 48h)
CCc1ccc2[nH]c(=O)c(CN(Cc3ccccc3OC)Cc3nnnn3Cc3ccco3)cc2c1	Pf growth 96h inconclusive, NS1 inh inconclusive, Pf growth 48h 4.7µM
Cc1ccc(SCc2nc3ccccc3[nH]2)cc1	Cycloheximide cs 44.7, Shiga inhibitor 130.4
COc1ccc(NC(=O)c2cc(-c3ccncc3)nc3ccccc23)c(OC)c1	none (no result: Pf growth 96h, Cycloheximide cs, NS1 inh, Pf growth 48h, Shiga inhibitor)
C/C(=N\Nc1cc(-c2ccccc2)nc(-c2ccccc2)n1)c1ccc(O)c(C)c1	Cycloheximide cs 20, NS1 inh inconclusive, Pf growth 48h inconclusive, Shiga inhibitor 73
N#C/C(=C/c1ccncc1)c1nc2ccccc2c(=O)[nH]1	Pf growth 96h inconclusive, Pf growth 48h inconclusive

Screening results (PubChem BioAssay)
